# Experimental data taken from PubChem BioAssay AID504332 (National Center for Advancing Translational Sciences (NCATS), 2011).
# Hit rate of the full screen: of about 350,000 compounds, about 31,000 (8.9%) were called active. Where a call stands in place of a potency, no number is given. Not shown: some 15% with an inconclusive outcome. The call rests on the fitted dose curve; in most records, active means well fitted inhibition curve with a large enough effect; inconclusive means small, poorly fitted or top-dose-only effect; inactive means no such curve, though single readings can be large or run the other way. The sample as a whole holds a higher share of actives than the screen did.
# Target: Histone-lysine N-methyltransferase EHMT2 (Homo sapiens) (UniProt Q96KQ7)
# Sequence (Q96KQ7 913-1193 limits assumed): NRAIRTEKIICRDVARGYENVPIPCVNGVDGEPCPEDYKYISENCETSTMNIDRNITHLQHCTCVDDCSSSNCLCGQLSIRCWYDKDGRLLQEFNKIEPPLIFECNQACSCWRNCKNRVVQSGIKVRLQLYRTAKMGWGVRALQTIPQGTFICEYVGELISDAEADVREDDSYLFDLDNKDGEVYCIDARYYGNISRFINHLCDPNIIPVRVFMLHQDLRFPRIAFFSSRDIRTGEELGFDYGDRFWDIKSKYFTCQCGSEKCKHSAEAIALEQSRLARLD
# Test: qHTS Assay for Inhibitors of Histone Lysine Methyltransferase G9a; further: nearly all actives have a fitted effect of over 75% in size
# Conditions: G9a H3K9 monomethylation, AlphaScreen, 2 h; series mostly up to 59 µM
# In short: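 Signal arises when biotinylated H3K9 peptide, once monomethylated, bridges streptavidin donor and antibody-captured acceptor beads. Enzyme at 20 nM was preincubated 15 min with test compounds; peptide 500 nM and SAM 20 uM then reacted for 2 h.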
# Potency means the concentration at half of the fitted maximal effect.
SMILES,Potency,"activity, negative = inhibition"
CC(=O)Nc1ccc(S(=O)(=O)Nc2ccc(N3CCOCC3)c(F)c2)cc1,inactive,
Cc1ccc(Cl)cc1NC(=O)CCC(=O)N1CC(C)Sc2ccccc21 (stereo not given),inactive,
COc1ccccc1-c1cnn2c(N3CCOCC3)cc(C)nc12,inactive,
O=S(=O)(Nc1cc(S(=O)(=O)N2CCOCC2)ccc1N1CCCC1)c1cccs1,20 µM (active),
CCOc1ccc(C(NC(=O)c2cc(OC)c(OC)c(OC)c2)c2cc(Cl)c3cccnc3c2O)cc1 (stereo not given),inactive,
CCn1c(SCC(=O)NNC(=O)c2ccc(OC)cc2)nnc1C(C)C,inactive,
COc1ccc(CC(=O)Nc2nc(-c3ccc(F)c(F)c3)cs2)cc1OC,inactive,
O=C(CCC1N=C2c3ccccc3N=C(SCc3ccccc3F)N2C1=O)NCCc1ccccc1 (stereo not given),inactive,
COc1ccc(OC)c(C(c2nnnn2C(C)(C)C)N2CCc3ccccc3C2)c1 (stereo not given),50.1 µM (active),
C=CCNc1nc(N)c([N+](=O)[O-])c(NC2CCCCC2)n1,inactive,
COc1ccc(OCCn2cc(C(=O)C3CCCCC3)c3ccccc32)cc1,inactive,
O=C(Nc1cc(Cl)cc(Cl)c1)C(NCCCO)c1ccccc1 (stereo not given),inactive,
N/C(=N\OC(=O)c1ccc2c(c1)OCO2)c1ccc(Br)cc1,,-36.4% [at 102 µM] (inactive)
COc1ccccc1CSc1ncc(-c2ccc([N+](=O)[O-])cc2)[nH]1,8.91 µM (active),
COc1cccc(-n2c(=S)[nH]c3c(oc4ccccc43)c2=O)c1,44.7 µM (active),
CC(CNC(=O)c1ccc(N)cc1)NC(=O)c1ccc(N)cc1 (stereo not given),inactive,
CCCCN1C(=O)C(C)=C(C)C1OCCc1ccc(OC)c(OC)c1 (stereo not given),,-12% [at 0.501 µM] (inactive)
O=C(O)C#Cc1cccc2ccccc12,inactive,
CCN(CC(=O)NCc1ccc(Cl)cc1)C(=O)c1c(C)noc1C,,-126% [at 12.7 µM] (inactive)
Cc1cc(C)cc(OCC(=O)NC(C)c2ccccc2)c1 (stereo not given),79.4 µM (active),
O=C(c1cccs1)N1CCC(c2nc3ccccc3s2)CC1,39.8 µM (active),
CC(C(=O)NC1CCCC1)N1CCN(S(=O)(=O)c2ccccc2Cl)CC1 (stereo not given),,1.28% [at 0.501 µM] (inactive)

SMILES,Potency,"activity, negative = inhibition"
Cc1ccc(C(=O)NCCSc2c(C)[nH]c3ccccc23)cc1C,inactive,
CNS(=O)(=O)c1cccc(C(=O)NC2CCCc3ccccc32)c1 (stereo not given),inactive,
Cc1ccc(S(=O)(=O)N2CCC(C(=O)OCC(=O)N3CC(=O)Nc4ccccc43)CC2)cc1,inactive,
O=C(Nc1ccc(Cl)cc1)Nc1ccc(C(=O)N2CCOCC2)cc1,inactive,
Cc1ccc(CN2COc3cc(C)c4c(oc(=O)c5ccccc54)c3C2)cc1,12.6 µM (active),
Cc1ccc(OCCSc2nc3ccc(NC(=O)COc4ccc(C)cc4)cc3s2)cc1,inactive,
Cc1ccc(-c2nn(-c3ccccc3)cc2C(=O)NCCCN2CCCC2=O)cc1,,-28.8% [at 102 µM] (inactive)
Cc1ccc(-n2c3nc(=O)[nH]c(=O)c-3cc3c(Cl)cccc32)cc1,inactive,
C=CCOc1ccc(/C=C2/C(=O)ON=C2C)cc1OCC,44.7 µM (active),
O=C(Cn1nc(Cc2cccnc2)c2ccccc2c1=O)N1CCN(c2ccccc2F)CC1,inactive,
CCOc1ccccc1Nc1ccc2nonc2c1[N+](=O)[O-],,-2.07% [at 102 µM] (inactive)
Cc1cccc(N=C2NN=C(c3c[nH]c4ccccc34)CS2)c1,inactive,
CCOC(=O)C1CCCCN1Cc1ccc(OC)c(OC)c1OC (stereo not given),12.6 µM (active),
COc1cc(/C=N/O)cc(Br)c1OS(=O)(=O)c1ccc(C)cc1,inactive,
CN(C)CC(C)(C)CNC(=O)c1cc(Br)cc(Br)c1O,,-26.2% [at 102 µM] (inactive)
CCOc1ccc(N2C(=O)CC(N(CCc3ccc(OC)c(OC)c3)C(=S)Nc3ccccc3)C2=O)cc1 (stereo not given),inactive,
COc1ccc(-c2cc(C(=O)N(C)CC(=O)Nc3ccccc3Cl)c3ccccc3n2)cc1OC,,-0.839% [at 102 µM] (inactive)
C/C(=N/Nc1ccc(Cl)cc1)c1cnnc(-c2ccccc2)n1,39.8 µM (active),
Cc1ccc(S(=O)(=O)NNC(=O)/C=C/c2cccc(F)c2)cc1,inactive,
Cc1cccc(N2CCN(C(=O)CCn3c(=O)c4cccn4c4cccnc43)CC2C)c1 (stereo not given),inactive,
Clc1ccc(CSc2nnc(/C=C/c3ccccc3)o2)c(Cl)c1,inactive,
Cc1cc(C)nc(Nc2n[nH]c(-c3ccccc3N)n2)n1,7.94 µM (active),

SMILES,Potency,"activity, negative = inhibition"
CCOC(=O)c1c(S(=O)(=O)N2CCC(C(=O)NCc3ccccc3OC)CC2)c(C)n(C)c1C,inactive,
Cc1cc(C)cc(NC(c2nnc(-c3cccc(F)c3)o2)c2ccc(F)cc2Cl)c1 (stereo not given),inactive,
COc1cccc(NC(=O)C2CCN(c3cc(C)nc4c(-c5ccc(Cl)cc5)c(C)nn34)CC2)c1,inactive,
O=C(Nc1cccc(F)c1)NC1CCCc2ccccc21 (stereo not given),inactive,
O=C(c1ccncc1)N1CCN(c2ccc3ccccc3n2)CC1,,25% [at 12.7 µM] (inactive)
CC(C)C(=O)Nc1cccc(C(=O)Nc2ccc3c(c2)OCO3)c1,inactive,
CC(C)CCN1CCN=C1N(C)C,,11% [at 2.33 µM] (inactive)
CSc1ccc(Cl)c(C(=O)OCC(=O)N2CCNC2=O)c1,,11.9% [at 12.7 µM] (inactive)
COc1cccc(C(=O)NNC(=O)c2cccc(F)c2)c1,inactive,
CCCSc1nc2c(c(=O)n(C)c(=O)n2C)n1Cc1ccc(C)cc1,inactive,
CCn1cc(C(=O)NCc2ccc(C)cc2)c(=O)c2cc(S(=O)(=O)N3CCc4ccccc4C3)ccc21,inactive,
Oc1ccc2nc(Cc3ccccc3)[nH]c2c1,,-45.3% [at 12.7 µM] (inactive)
CCCNC(=O)CSc1nc(Cc2ccccc2)nc2ccccc12,inactive,
CCCN(CCC)C(=O)Cn1c(=O)n(-c2ccc(Cl)cc2)c(=O)c2c3c(sc21)CCCCC3,inactive,
COC(=O)c1ccc2c(C(C)(C)O)c(C(C)(C)O)[nH]c2c1,inactive,
O=C(COc1ccc(Cl)cc1)NCc1nnc(SCC(=O)NCC2CCCO2)o1 (stereo not given),inactive,
C=CCn1c(SCC(=O)NC)nnc1C12CC3CC(CC(C3)C1)C2,inactive,
O=C(NC1CC(=O)N(c2ccccc2)C1)c1ccco1 (stereo not given),inactive,
COc1ccc(OCC(=O)NCCS(=O)(=O)N2CCN(c3ccc(F)cc3)CC2)cc1,inactive,
C/C(CCC(=O)OC[C@H]1O[C@H](C#Cc2ccccc2)C=C[C@@H]1Oc1ccc(C)cc1)=N\OC[C@@H](O)[C@H]1O[C@@H]2OC(C)(C)O[C@@H]2[C@H]1O,50.1 µM (active),
COc1ccccc1N(C(=O)Cn1nnc2ccccc21)C(C(=O)NCc1ccco1)c1ccc(C)o1 (stereo not given),50.1 µM (active),
